Source: PubChem
Pf Dd2 growth: Plasmodium falciparum Dd2 growth inhibition; P. falciparum Dd2 growth, SYBR Green, 72 h; Potency, µM (series often up to 28.9 µM), for the others: at the highest dose activity, negative = inhibition, most hits filed as inhibitors; 120,000 compounds, 4.3% hits; active = well fitted inhibition curve with a large enough effect;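 also: plate controls were DMSO vehicle for no effect and reference drug for full effect; nearly all actives have a fitted effect of over 65% in size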
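Infected erythrocytes (Dd2, 0.3% parasitemia, 2.5% hematocrit final) are added to compound in RPMI-1640/Albumax II medium, grown 72 h at 37C in low oxygen, then lysed with saponin/Triton-X containing SYBR Green and read by fluorescence.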
* marks the source's active call; other numbers are inactive results; i = inactive; [ ] = remark or other dose. Shown is part of a subset that was picked to be rich in hits. Potency is read from the fitted curve at half-maximal effect.

SMILES	Pf Dd2 growth
CCc1cccc2c(C(CC(=O)N3CCc4ccccc4C3)c3cccc4c3OCO4)c[nH]c12 (stereo not drawn)	8.91µM*
O=c1cc(-c2ccccc2)c2ccc3c(c2o1)CN(Cc1ccccc1)CO3	1µM*
O=[S+]([O-])(c1ccccc1)N1CC2(CCCN2Cc2cccnc2)Cc2ccccc21 (stereo not drawn)	11.2µM*
CC(C)=CCN1CCC2(CCC(CNc3ncncn3)O2)CC1 (stereo not drawn)	-26.4%
COc1ccccc1C(O)c1nc(Nc2ccc(Cl)cc2F)n[nH]1 (stereo not drawn)	i
C[C@H]1[C@@H]2[C@@H](O)C([C@H](C)C(=O)NCc3ccccn3)CC[C@@]2(C)CC[C@@H]1NC(=O)c1ccc(C#N)cc1 (stereo partly drawn)	8.91µM*
COc1ccc(CCN2C(=O)O[C@@H]3CN(C(=O)NCc4ccccc4)C[C@@H]32)cc1	-9.3%
CCOc1ccc(NC(=O)N2CCC(CC(=O)NCc3ccccc3)C2)cc1 (stereo not drawn)	i
CN1CCN(c2nc3c(c(=O)[nH]2)CCN(Cc2ccc(Br)s2)CC3)CC1	18.8%[5.79 µM]
CSc1ccccc1-c1ccc(N2CCN(C)CC2)nn1	-3.0%
COc1ccc(-c2cn3c(n2)sc2cc(C(=O)Nc4c(C)cccc4C)ccc23)cc1	5.6%
COc1ccccc1OCc1nc2c(n1Cc1ccccc1)C(=O)N(CC1CC1)CCN2	i
CC(C)c1noc(-c2cccn3c(CNC(=O)Cc4ccccc4Cl)nnc23)n1	i
O=C1CO[C@H]2CCN(Cc3cccc(OC(F)(F)F)c3)CC[C@@H]2N1Cc1ccccc1	i
CSCC(=O)N1CC[C@H](NC(=O)NC2CCCCC2)[C@H]1C(=O)N[C@H](Cc1ccccc1)C(N)=O	4.3%
CCCn1cc(-c2ccncc2)cc1C(=O)N1CCN(c2ccccc2OC)CC1	3.98µM*
COC[C@@H]1[C@H](C(=O)Nc2cc(OC)ccc2OC)CCC(=O)N1C	i
COc1ccccc1C(=O)NC[C@H]1Cn2c(-c3ccc4c(c3)OCCO4)cnc2CO1	-0.9%[44.1 µM]
CN1CC(=O)N(C2CCC2)Cc2c1ncnc2N1CCC(N2CCCCC2)CC1	i
CC(=O)N[C@H]1C[C@@H](Cc2cc(CN3CCCCC3)on2)C1(C)C	22.4µM*
COc1ccc2c(c1)CCc1sc(NC(=O)c3cccc(Br)c3)nc1-2	-16.3%
Cc1ccn(CCCNc2cc(C(C)C)ncn2)n1	-1.5%
CCc1ccc(NC(=O)Cn2c(-c3ccc(Cl)cc3)nc(C)c(CCO)c2=O)cc1	-11.7%
CNC(=O)c1ccc(C2CCCN2C(=O)CCc2cc3n(n2)CCCNC3)s1 (stereo not drawn)	-1.9%
CC(=O)N1CCC(OCCOc2ccccc2)CC1	93.7%
SMILES	Pf Dd2 growth
O=C(c1ccc2c(c1)OCO2)N1CCC(Cc2nc(-c3cnccn3)no2)CC1	i
Cc1c(C(=O)Nc2ccc(Br)cc2F)oc2ccc(S(=O)(=O)N3CCC4(CC3)OCCO4)cc12	12.6µM*
Cc1ncc2c(c1CNC(=O)c1ccccc1OC(F)F)CCNC2	-5.8%
Cc1ccc(CN2CCSc3ccc(C(=O)Nc4ccc(Cl)cc4)cc32)cc1	7.94µM*
O=C(Nc1cccc(C(F)(F)F)c1)c1ccc2snnc2c1	51.0%
COc1ccc(C(=O)Nc2ccc3nc4c(c(Nc5ccc(OC)c(OC)c5)c3c2)CCCC4)c(OC)c1	-7.9%
CCCNC(=O)N(C1CCOCC1)C1CCN(C(=O)CCc2ccc(OC)cc2)CC1	i
O=[N+]([O-])c1ccccc1CN1C[C@H](O)C[C@H]1c1nc(Cc2ccc(F)cc2Cl)no1	i
CCCN(CC1CCOC1)C(=O)Nc1ccc(C)cc1Cl (stereo not drawn)	2.9%[5.79 µM]
FC(F)(F)Oc1cccc(CN2CCNc3cc(Nc4cccnc4)ncc3C2)c1	5.01µM*
O=C1NC(=NC2CCCCC2)C2(CCN(CC3CCCCC3)C2)N1c1cc(F)cc(F)c1 (stereo not drawn)	5.01µM*
COc1ccc(OCc2nc(C3CN(C(=O)Nc4cccc(F)c4)C3)no2)cc1	-8.5%
O=Cc1cccc(-c2ccc(O)cc2)c1	13.0%[44.1 µM]
N#Cc1ccc(CN2CC[C@H](c3nnc(-c4ccccc4F)o3)C2)cc1	i
CC(C)C1CN(C(=O)c2ccc(F)cn2)CCC(=O)N1Cc1ccc(F)cc1 (stereo not drawn)	10.4%
Cc1ccccc1NC(=O)Nc1ccnn1C1CCN(C(=O)[C@@H](N)CO)CC1	-0.1%
CCN1c2cc(C(=O)Nc3cc(F)ccc3F)ccc2C(=O)N2CCCCCC21 (stereo not drawn)	i
COc1ccc(N2CC3CCC(C2)N3Cc2ccc(-c3ccccc3)cc2)cc1	8.9%
COc1cncc([C@@H](NC(=O)Cc2cn3ccsc3n2)C2CC(O)C2)c1 (stereo partly drawn)	-23.4%
Cc1cc(CC(=O)N2CC[C@@H](NC(=O)c3ccccn3)[C@H](O)C2)on1	-3.2%
O=C(c1ccccc1)N1CCC2(CC1)N=C(c1ccc(Cl)cc1)NO2	i
O=C(c1ccoc1)N1C[C@H]2OC(=O)N(CCCN3CCOCC3)[C@H]2C1	-1.3%
Cc1ccc(C)c(NC(=O)CSc2nc(-c3ccccc3Cl)nc3c2Cc2c(CO)cnc(C)c2O3)c1	9.0%
CCCCc1ncc(CN2CCCC(c3cccc(C(=O)O)c3)C2)[nH]1 (stereo not drawn)	-2.4%
O=C(c1nccc2ccccc12)N1CCC(Cc2nc(C3CC3)n[nH]2)C1 (stereo not drawn)	i
SMILES	Pf Dd2 growth
Cc1noc(-c2cccc(OC3CN(C(=O)c4cccc5[nH]ccc45)C3)c2)n1	i[5.79 µM]
CCn1cc(C(=O)N2CCN(c3ccccc3OC)CC2)c2cc(OC)c(OC)cc2c1=O	-8.6%
CN1CCN(C(=O)CN2CC3CC(C2)[C@H]2CCCC(=O)N2C3)CC1 (stereo partly drawn)	-4.3%
COc1ccc(-c2cc(-c3ccc(OC)nc3)cn3cncc23)cc1	2.51µM*
F[C@@H]1CN(C2CCOCC2)C[C@@H]1OCc1nc2ccccc2[nH]1	35.7%[44.1 µM]
Cn1c(CNC(=O)CN2CC3CC(C2)[C@H]2CCCC(=O)N2C3)nc2ccccc21 (stereo partly drawn)	-8.3%
COCC(=O)Nc1ccc(-c2c(-c3ccccc3OC)nn(-c3ccc(C)cc3)c2OC(C)=O)cc1	-9.8%
C[C@@H]1C(=O)O[C@H]2[C@H]1CC[C@@]1(C)Cc3sc(Nc4ccc(F)cc4)nc3[C@@H](C)[C@H]21	-11.0%[44.1 µM]
O=C(Nc1ccc(F)cc1)c1cc(-c2ccc[nH]2)n[nH]1	i
COCc1noc([C@@H]2CN(S(=O)(=O)Cc3ccccc3F)C[C@H]2C(N)=O)n1	-0.2%
O=C(CCC1N=C2c3ccccc3N=C(SCC(=O)NCCc3ccccc3)N2C1=O)NCc1ccc(F)cc1 (stereo not drawn)	-19.4%
CCNC(=O)N1CCCCCCNC(=O)[C@@H]2C[C@@H](c3nc(-c4cccnc4)no3)C[C@@H]21	i
CC(C)OCc1cc(CN2CCN(c3ccccc3)CC2)c(O)c2ncccc12	2.51µM*
CN(C)CCCn1ccnc1C1CCN(C(=O)C2CCCN(C)C2)CC1 (stereo not drawn)	11.4%
CCc1ccc(Oc2c(C(F)(F)F)oc3c(CN4CCC(C)CC4)c(O)ccc3c2=O)cc1	0.316µM*
Cc1cccc(-c2ccc(CN)cc2)c1	11.2µM*
O=C(O)COCC(=O)N[C@H]1CCN2C(=O)c3cc(-c4ccccc4)ccc3NC(=O)[C@H]12	-19.1%[44.1 µM]
CC(=O)N1C[C@@H](C(=O)N2CCC(Cc3ccccc3)CC2)[C@H](c2nc(C)no2)C1	i
CC(C)(C)c1ccc(C(=O)Nc2nc3c(s2)C[C@@H]2[C@](C)(CO)[C@H](O)CC[C@@]2(C)[C@@H]3CC(=O)N2CCC(C(N)=O)CC2)cc1	11.2µM*
CC(Cn1cncn1)NCc1cc(=O)c2cc(F)ccc2[nH]1 (stereo not drawn)	11.6%
CC(C)C1CN(C(=O)CN(C)C2CCNCC2)CCC(=O)N1CC1CC1 (stereo not drawn)	3.0%
O=S(=O)(c1ccccc1)c1nnn2c1nc(N1CCOCC1)c1ccccc12	4.9%
